Measurements: the supplement of paper PMC10849652
About 8,800 targets were measured; listed, in parts, are those with a hit and a random draw of the rest. About 0.5% of all pairs of compound and target were hits. A number with no mark means an inactive call.

The targets below were run with C1=CC=C(C=C1)[C@H](COC2=CC3=C(C=C2)NC(=O)N3)NC(=O)C4=CC=CN(C4=O)CC5=CC(=C(C=C5)F)F (assay: log2 fold change, soluble protein after heating vs DMSO (PISA); higher = thermal stabilisation; K562 lysate, 10 uM; active = over 0.2 and 3.5 SD of the protein, either way, in both replicates (recomputed)).
Procedure, shortened: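 K562 pellets were dounce-homogenised in PBS pH 7.4 containing 1 mM MgCl2, and the crude extract, at 1 mg/mL protein, was exposed to 10 μM compound for 30 min. Aliquots were heated for 3 min across 48°C-58°C, pooled, brought to 0.5% NP-40 at 4°C and spun at 21,000xg for 90 min, with the supernatant taken as soluble protein. TMTpro 16plex LC-MS/MS with equalised channel sums quantified that protein. Values are log-two fold changes in thermal stability relative to solvent controls, taken from duplicates.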

UniProt P43897, sequence (P43897 whole entry, looked up): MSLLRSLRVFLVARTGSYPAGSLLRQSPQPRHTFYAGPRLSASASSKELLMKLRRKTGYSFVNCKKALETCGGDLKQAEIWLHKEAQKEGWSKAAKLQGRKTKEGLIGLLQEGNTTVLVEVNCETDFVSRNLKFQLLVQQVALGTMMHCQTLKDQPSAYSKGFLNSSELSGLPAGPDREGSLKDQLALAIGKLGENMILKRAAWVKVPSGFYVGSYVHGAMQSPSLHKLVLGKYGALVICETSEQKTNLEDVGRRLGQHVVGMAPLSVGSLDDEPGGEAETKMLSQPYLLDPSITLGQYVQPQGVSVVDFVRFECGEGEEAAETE
UniProt Q12788, sequence (Q12788 whole entry, looked up): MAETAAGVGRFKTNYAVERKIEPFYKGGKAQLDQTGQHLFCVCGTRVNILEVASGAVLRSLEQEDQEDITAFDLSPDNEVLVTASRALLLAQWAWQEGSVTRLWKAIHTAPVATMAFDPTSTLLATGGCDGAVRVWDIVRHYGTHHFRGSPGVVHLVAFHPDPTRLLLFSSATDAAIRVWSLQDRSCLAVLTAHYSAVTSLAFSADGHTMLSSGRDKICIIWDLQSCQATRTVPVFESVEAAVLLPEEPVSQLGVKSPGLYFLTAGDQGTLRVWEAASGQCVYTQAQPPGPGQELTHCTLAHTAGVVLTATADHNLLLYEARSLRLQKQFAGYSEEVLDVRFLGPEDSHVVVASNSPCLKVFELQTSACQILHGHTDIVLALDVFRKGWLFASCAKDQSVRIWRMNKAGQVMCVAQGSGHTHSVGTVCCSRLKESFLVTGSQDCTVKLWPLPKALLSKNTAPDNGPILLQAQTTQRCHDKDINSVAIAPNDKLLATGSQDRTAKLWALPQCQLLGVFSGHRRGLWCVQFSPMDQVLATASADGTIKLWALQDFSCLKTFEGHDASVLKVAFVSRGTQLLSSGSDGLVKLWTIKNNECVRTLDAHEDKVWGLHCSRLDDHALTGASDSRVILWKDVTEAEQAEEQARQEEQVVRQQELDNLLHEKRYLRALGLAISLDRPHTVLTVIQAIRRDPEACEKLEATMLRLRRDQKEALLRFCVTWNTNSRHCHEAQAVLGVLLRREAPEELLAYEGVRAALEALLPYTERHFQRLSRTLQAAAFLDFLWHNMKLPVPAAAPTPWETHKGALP
UniProt P33981, sequence (P33981 whole entry, looked up): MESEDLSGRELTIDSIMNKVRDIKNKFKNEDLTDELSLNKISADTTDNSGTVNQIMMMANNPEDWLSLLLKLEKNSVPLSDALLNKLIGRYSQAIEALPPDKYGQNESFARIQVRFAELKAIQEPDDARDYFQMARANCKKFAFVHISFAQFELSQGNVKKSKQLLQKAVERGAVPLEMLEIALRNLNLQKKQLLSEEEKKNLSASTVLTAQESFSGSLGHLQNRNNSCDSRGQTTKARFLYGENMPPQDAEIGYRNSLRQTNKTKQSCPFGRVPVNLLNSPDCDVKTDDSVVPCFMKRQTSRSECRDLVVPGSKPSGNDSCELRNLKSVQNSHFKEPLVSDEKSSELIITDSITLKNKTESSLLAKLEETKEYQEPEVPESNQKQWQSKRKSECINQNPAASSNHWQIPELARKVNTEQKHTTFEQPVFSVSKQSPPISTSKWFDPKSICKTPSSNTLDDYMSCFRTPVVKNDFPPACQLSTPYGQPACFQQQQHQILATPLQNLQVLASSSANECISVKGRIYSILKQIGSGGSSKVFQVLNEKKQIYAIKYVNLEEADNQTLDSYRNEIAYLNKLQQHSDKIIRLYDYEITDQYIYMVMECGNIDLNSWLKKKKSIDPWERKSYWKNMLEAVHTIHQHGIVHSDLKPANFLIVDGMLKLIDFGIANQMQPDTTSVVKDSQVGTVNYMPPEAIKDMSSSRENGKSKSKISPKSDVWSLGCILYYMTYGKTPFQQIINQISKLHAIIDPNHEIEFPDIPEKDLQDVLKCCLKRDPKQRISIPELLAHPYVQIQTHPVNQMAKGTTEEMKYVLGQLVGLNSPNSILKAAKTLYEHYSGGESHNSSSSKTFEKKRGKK
UniProt P42167, sequence (P42167 whole entry, looked up): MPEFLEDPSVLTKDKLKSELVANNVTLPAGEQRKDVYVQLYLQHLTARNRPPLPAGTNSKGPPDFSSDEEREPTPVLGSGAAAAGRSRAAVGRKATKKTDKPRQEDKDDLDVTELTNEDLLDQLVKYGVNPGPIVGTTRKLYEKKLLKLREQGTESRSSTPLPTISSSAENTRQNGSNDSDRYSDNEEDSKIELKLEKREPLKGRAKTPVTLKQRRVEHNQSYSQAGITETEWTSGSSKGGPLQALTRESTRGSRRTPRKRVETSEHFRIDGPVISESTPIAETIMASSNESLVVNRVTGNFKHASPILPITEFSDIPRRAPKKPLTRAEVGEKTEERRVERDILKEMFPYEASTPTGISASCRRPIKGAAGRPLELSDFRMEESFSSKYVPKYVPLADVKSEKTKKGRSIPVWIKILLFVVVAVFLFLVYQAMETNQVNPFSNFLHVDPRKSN
UniProt Q5JUR7, sequence (Q5JUR7 whole entry, looked up): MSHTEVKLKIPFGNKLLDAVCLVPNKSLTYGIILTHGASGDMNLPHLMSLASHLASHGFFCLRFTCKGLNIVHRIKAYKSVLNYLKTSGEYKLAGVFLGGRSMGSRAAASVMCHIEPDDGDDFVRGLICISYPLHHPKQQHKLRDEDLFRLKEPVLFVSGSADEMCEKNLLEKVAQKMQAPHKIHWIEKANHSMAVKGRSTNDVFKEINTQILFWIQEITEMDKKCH
UniProt O43615, sequence (O43615 whole entry, looked up): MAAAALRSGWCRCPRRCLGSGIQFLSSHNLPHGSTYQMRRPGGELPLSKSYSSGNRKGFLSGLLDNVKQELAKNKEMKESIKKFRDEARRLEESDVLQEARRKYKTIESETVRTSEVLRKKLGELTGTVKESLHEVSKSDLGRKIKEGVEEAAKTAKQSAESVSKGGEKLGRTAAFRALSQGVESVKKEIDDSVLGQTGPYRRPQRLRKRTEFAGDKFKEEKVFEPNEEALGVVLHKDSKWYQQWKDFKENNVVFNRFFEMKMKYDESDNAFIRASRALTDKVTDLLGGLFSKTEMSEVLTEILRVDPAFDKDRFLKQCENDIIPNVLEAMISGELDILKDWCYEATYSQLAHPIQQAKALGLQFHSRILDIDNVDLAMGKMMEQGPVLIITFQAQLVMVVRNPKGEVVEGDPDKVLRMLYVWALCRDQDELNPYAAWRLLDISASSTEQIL
UniProt Q9UHD2, sequence (Q9UHD2 whole entry, looked up): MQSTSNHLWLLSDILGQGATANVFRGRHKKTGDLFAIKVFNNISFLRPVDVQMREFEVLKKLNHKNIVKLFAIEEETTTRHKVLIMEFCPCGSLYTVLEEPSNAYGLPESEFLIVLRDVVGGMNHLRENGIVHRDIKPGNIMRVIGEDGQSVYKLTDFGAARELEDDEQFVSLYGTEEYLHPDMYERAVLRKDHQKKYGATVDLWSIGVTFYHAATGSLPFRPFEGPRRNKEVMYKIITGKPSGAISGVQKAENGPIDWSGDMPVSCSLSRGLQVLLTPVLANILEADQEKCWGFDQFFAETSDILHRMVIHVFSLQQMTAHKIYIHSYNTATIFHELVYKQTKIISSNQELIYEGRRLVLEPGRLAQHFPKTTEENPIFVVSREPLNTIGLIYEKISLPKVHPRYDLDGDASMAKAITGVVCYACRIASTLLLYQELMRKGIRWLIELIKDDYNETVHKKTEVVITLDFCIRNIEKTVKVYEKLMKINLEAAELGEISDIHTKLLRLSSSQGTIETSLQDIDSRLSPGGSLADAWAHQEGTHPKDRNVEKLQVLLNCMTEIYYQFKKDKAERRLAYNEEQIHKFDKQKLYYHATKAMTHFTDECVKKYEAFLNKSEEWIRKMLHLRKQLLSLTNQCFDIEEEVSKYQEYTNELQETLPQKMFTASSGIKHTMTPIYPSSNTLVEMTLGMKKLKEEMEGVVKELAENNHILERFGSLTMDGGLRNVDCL
UniProt O94842, sequence (O94842 whole entry, looked up): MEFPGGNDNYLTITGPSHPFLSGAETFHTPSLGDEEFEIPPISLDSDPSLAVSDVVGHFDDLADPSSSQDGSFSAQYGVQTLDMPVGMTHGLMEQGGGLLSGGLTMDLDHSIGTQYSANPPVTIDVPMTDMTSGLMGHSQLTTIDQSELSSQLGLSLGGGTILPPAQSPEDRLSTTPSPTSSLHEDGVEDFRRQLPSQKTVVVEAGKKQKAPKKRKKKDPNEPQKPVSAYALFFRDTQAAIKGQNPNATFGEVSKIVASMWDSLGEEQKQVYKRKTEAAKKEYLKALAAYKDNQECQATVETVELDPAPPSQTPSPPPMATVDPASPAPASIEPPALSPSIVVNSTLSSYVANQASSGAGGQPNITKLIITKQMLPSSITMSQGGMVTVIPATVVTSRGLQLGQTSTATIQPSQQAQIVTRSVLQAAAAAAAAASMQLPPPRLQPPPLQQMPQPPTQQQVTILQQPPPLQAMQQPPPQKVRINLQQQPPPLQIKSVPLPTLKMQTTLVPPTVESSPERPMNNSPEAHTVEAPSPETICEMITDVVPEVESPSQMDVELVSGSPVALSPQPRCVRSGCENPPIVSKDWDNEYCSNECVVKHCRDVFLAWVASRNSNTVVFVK
UniProt Q96DX7, sequence (Q96DX7 whole entry, looked up): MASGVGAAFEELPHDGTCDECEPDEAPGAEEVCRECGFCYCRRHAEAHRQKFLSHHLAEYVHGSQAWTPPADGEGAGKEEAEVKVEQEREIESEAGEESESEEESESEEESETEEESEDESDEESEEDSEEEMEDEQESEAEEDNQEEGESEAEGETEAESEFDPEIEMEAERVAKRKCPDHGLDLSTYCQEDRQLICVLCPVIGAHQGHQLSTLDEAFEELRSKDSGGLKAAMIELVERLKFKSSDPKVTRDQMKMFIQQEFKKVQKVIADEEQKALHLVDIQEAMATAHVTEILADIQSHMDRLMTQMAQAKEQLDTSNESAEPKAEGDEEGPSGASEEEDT

TSFM (UniProt P43897) and TOX4 (UniProt O94842) are within 0.2 log units of each other in log2 fold change: 0.006 for the first, -0.011 for the second.

TUBGCP3 (UniProt Q96CW5) and TEX30 (UniProt Q5JUR7) are within 0.2 log units of each other in log2 fold change: -0.007 for the first, -0.074 for the second.

UBP1 (UniProt Q9NZI7) and UBAP2 (UniProt Q5T6F2) are within 0.2 log units of each other in log2 fold change: 0.082 for the first, -0.019 for the second.

TRIM44 (UniProt Q96DX7) and TMEM87A (UniProt Q8NBN3) are within 0.2 log units of each other in log2 fold change: 0.096 for the first, 0.066 for the second.

TK1 (UniProt P04183) and TBK1 (UniProt Q9UHD2) are within 0.2 log units of each other in log2 fold change: 0.006 for the first, -0.012 for the second.

TMPO (UniProt P42167) and TTC5 (UniProt Q8N0Z6) are within 0.2 log units of each other in log2 fold change: -0.017 for the first, -0.022 for the second.

TUBB (UniProt P07437) and UBE4A isoform 2 (UniProt Q14139) are within 0.2 log units of each other in log2 fold change: 0.025 for the first, -0.016 for the second.

TGOLN2 isoform 7 (UniProt O43493) and TBL3 (UniProt Q12788) are within 0.2 log units of each other in log2 fold change: 0.065 for the first, 0.024 for the second.

TYW3 (UniProt Q6IPR3) and TBC1D23 (UniProt Q9NUY8) are within 0.2 log units of each other in log2 fold change: 0.082 for the first, 0.007 for the second.

TTK (UniProt P33981) and TSPAN13 (UniProt O95857) are within 0.2 log units of each other in log2 fold change: -0.016 for the first, 0.076 for the second.

TRMT12 (UniProt Q53H54) and TIMM44 (UniProt O43615) are within 0.2 log units of each other in log2 fold change: 0.104 for the first, -0.062 for the second.

Target TRIP12 isoform 2 (UniProt Q14669) has a log2 fold change of -0.043.
